Compound activity as filed in PubChem.
Sampled rows, rich in hits. Any-hit rate of the full collection: about 1.5%.
MCL1-BIM inh – disrupts human MCL1 binding to BIM-BH3 peptide; GST-MCL1 / FITC-Bim-BH3 fluorescence polarization; AID 2057; actives 0.68% (n = 320,000); inhibition, % at 10.9 µM;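 active = inhibition above the mean inhibition of all tested compounds plus 3 SD, set per campaign, cut at about 40% in these data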;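 also: 0% = DMSO wells and 100% = unlabeled Bim-BH3 peptide control; higher means more loss of mP so more displacement of Bim peptide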
GLD-1 RNA inh – GLD-1-TGE RNA interaction inhibition (C. elegans). inhibition, % at 5.96 µM. purified GLD-1 + fluorescein TGE RNA, fluorescence polarization. actives 0.44% (n = 320,000);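 active = percent inhibition above a per-plate cutoff, the plate mean of test compounds plus 3 SD, cut at about 30% in these data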;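 also: 0% = DMSO wells with GLD-1 and probe and 100% = wells lacking GLD-1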
EBV gp42 block – EBV gp42 inhibition | Q1HVG2 | Fluorescence polarization binding assay, mP read-out | inhibition, % (tested at 21.74 µM) | actives 0.42% (n = 220,000); in the data active = inhibition above about 50%
Bcl-xL primary – Bcl-xL (human) inhibition; GST-Bcl-xL / FITC-Bim BH3 peptide fluorescence polarization; Q07817; inhibition, % at 10.9 µM; actives 0.7% (n = 320,000);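 active = inhibition above the mean of all tested compounds plus 3 SD, cutoff set per campaign, cut at about 30% in these data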;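 also: 0% = DMSO wells and 100% = unlabeled Bim-BH3 peptide competitor; inhibitors lower millipolarization by displacing the labeled peptide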
eLon inh – inhibitors of E. coli Lon protease | purified E. coli Lon protease, fluorescence polarization | AID 602123 | inhibition, % at 7.94 µM | actives 0.42% (n = 360,000); in the data active = inhibition above about 13%, passing the limit was not always enough;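 also: 0% = enzyme with probe and DMSO and 100% = no enzyme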
MEX-5 binding – C. elegans MEX-5 TCR-2 RNA binding activity. Q9XUB2. activity score (negative = inhibition of binding), % at 10 µM. actives 0.38% (n = 300,000). MEX-5/FITC-TCR2 RNA binding, fluorescence polarization; stronger effect = lower value;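 active = inhibition past about -25% in most replicates, and total fluorescence under double the plate's negative control median, limit read from the data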;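 also: 0% = DMSO and -100% = 5 µM competing unlabeled TCR2 RNA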
Target sequence (Q9XUB2 whole entry, looked up): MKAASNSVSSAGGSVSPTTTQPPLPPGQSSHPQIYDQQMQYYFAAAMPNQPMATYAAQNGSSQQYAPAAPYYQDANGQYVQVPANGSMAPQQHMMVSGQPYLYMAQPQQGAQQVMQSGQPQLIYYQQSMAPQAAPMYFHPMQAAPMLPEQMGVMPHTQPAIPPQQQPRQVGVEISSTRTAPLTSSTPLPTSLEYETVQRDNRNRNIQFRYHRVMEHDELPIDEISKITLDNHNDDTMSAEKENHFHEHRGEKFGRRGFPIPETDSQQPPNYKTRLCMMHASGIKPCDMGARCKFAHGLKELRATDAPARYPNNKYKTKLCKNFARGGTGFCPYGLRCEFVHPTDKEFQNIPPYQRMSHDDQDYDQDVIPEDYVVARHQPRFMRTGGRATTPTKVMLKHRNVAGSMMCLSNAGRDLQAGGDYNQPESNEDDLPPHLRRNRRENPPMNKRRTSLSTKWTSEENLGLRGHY
GLD1 RNA confirm – GLD-1 TGE RNA interaction inhibition, confirmation; actives 10% (n = 550); inhibition, % at 5.96 µM; GLD-1/FL-TGE RNA fluorescence polarization, biochemical; AID 2459; shares compounds with GLD-1 RNA inh;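 active = average inhibition across triplicates above the hit cutoff set in the primary screen, cut at about 32% in these data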;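 also: 0% = GLD-1 with RNA probe and DMSO and 100% = wells lacking GLD-1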
eLon confirm – confirmation of E. coli Lon protease inhibitors; shares compounds with eLon inh; inhibition, % at 7.94 µM; purified E. coli Lon, fluorescence polarization; actives 31% (n = 1,400); in the data active = inhibition above about 16%;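 also: 0% = enzyme with probe and DMSO and 100% = no enzyme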
Starred values were filed as active, the others as inactive; ? = inconclusive; · = no result shown.

SMILES	MCL1-BIM inh	GLD-1 RNA inh	EBV gp42 block	Bcl-xL primary	eLon inh	MEX-5 binding	GLD1 RNA confirm	eLon confirm
O=C1N=c2ccccc2=C1c1sc(Nc2cccc(O)c2)nc1O	14	8	·	12	3	-2	·	·
C=CCc1cccc(/C=N/n2c(C)nnc2C)c1O	29	31*	30	24	-7	-22	35*	·
CN(CC(=O)NCCc1ccc(S(N)(=O)=O)cc1)CC(=O)Nc1cccc(F)c1	·	·	·	·	6	·	·	·
CCN(Cc1ccncc1)C(=S)Nc1c(C)cccc1C	47*	37*	0	44*	3	-1	4	·
C/C(=C\C(=O)c1cccnc1)Nc1ccc(O)cc1	8	31*	5	7	22*	-2	-1	8
CC1=C(C(N)=O)S(=O)(=O)c2ccccc21	21	38*	12	20	18*	-9	24	29*
CCc1c(C)sc(NC(=O)OC)c1C(=O)N1CCCCC1	41*	33*	38	37*	14	·	7	·
COc1ccc2[nH]c3c(c2c1)CCN1C(=O)C(CC(=O)NC(C)(C)C)C[C@H](C(=O)N2CCCCC2)[C@@]31C (some centres not stated)	·	·	·	·	-6	·	·	·
O=C1CS/C(=N/N=C/c2cccs2)N1Cc1ccc(F)cc1	-1	1	-9	-6	-2	1	·	·
CCCOc1ccc(C(=O)Nc2ccc(S(=O)(=O)NC3=NCCCCC3)cc2)cc1	-3	7	·	1	0	-5	·	·
CCc1cccc(C)c1NC(=O)C1=C(C(=O)O)CCCC1	32	39*	1	29	19*	-1	7	32*
CC(=O)Nc1ccc(S(=O)(=O)NCc2ccc3c(c2)cc(C)n3C)cc1	32	44*	12	34*	49*	0	17	22*
Cc1ccc(C2C(C#N)=C(N)Oc3cc(N)ccc32)cc1 (configuration not stated)	-4	3	·	9	-16	-1	·	·
O=[N+]([O-])c1c(Nc2ccccn2)cc(Cl)c2nonc12	-39	43*	-14	-9	52*	0	3	-8
O=C(Nc1ccc(Cl)cc1)Nc1ccc(N2CCC(C(F)(F)F)CC2)nc1	32	38*	36	31*	47*	-9	23	8
CCc1ccc(N2CC(C(=O)Nc3ccc4c(c3)OCO4)CC2=O)cc1 (configuration not stated)	-2	-5	·	-7	-7	·	·	·
Nc1c(Cl)ncnc1N/N=C/c1ccc2ccccc2n1	15	32*	4	17	14	·	-6	·
C=C(C)CSc1nc2nc(C)cc(C)n2n1	35	35*	0	29	-8	-1	-7	·
O=C(CSc1ccc(-c2ccco2)nn1)NCc1ccccc1Cl	41*	34*	11	42*	2	-4	-7	·
COc1cc2c3nnc(-c4ccc(F)cc4)c-3cn(Cc3ccc(C)cc3)c2cc1OC	-16	-4	-118	13	-3	?	·	·
COc1ccccc1NC(=O)COC(=O)c1ccccc1C(=O)N1CCN(c2ccccc2)CC1	44*	33*	13	42*	24*	-5	4	5
CSCCC(NS(=O)(=O)c1ccc2c(c1)OCCO2)C(=O)N(C)Cc1ccccc1F (configuration not stated)	0	8	·	-1	-4	·	·	·
FC(F)(F)c1ccccc1C1=CC(c2ccccc2)n2ncnc2N1 (configuration not stated)	-4	-1	·	-3	-11	-2	·	·
CC1CCCC(NC(=O)C2CCN(S(=O)(=O)c3cnc[nH]3)CC2)C1C (configuration not stated)	3	4	·	0	6	2	·	·
CS(=O)(=O)c1sc2nc(-c3cccs3)cc(-c3ccccc3)c2c1N	-3	53*	-29	23	20*	2	-14	-23
COc1ccc2c(/C=C/c3cc[n+](C)cc3)c[nH]c2c1	-38	-92	·	-16	-92	?	·	·
CCOc1ccc(-c2noc(-c3cccnc3)n2)cc1OCC	3	102*	-9	1	-1	·	-2	·
O=C(CN1C(=O)c2ccccc2C1=O)NC(Cc1ccccc1)C(=O)O (configuration not stated)	·	·	·	·	3	·	·	·
CCNC(=O)N1c2ccc(OC)cc2C(C)=CC1(C)C	-2	70*	2	52*	14	-3	-4	·
